In all, about 410,000 compounds went through this assay and about 2,000 (0.49%) were called active. Entries that show only a call come without a potency. About 8% were inconclusive and are not listed. Calls come from the whole dose curve; tested in HEK293 reporter line. The sample as a whole holds a higher share of actives than the screen did.
Potency is the fitted concentration of half-maximal effect.

The assay is described as follows: qHTS Assay for Foot and Mouth Disease Virus Antivirals: Primary Screen against the MLPCN compound library. Note: nearly all actives have a fitted effect of over 55% in size. Particulars: FMDV antiviral cell-based qHTS; series mostly up to 57.9 µM.
As to `N=c1oc2ccccc2cc1C(=O)Nc1ccccc1`, the Potency was 11.2 µM (active).

On to `Cc1ccc(NC(=O)c2cc3ccccc3oc2=O)cc1S(=O)(=O)N(C)C`, for which the Potency entry is “inactive”.

With `N/C(=N\N=C\c1ccc2c(c1)OCO2)c1nonc1N`, the Potency was 17.8 µM (active).

On to `Cn1c(SCC(=O)NCC2CCCO2)nnc1-c1c[nH]c2ccccc12` (centres undefined), for which the Potency entry was “inactive”.

`Cc1nn(CC(C)C)c(Cl)c1C(=O)N(C)CC(=O)Nc1ccc(Cl)cc1`: the Potency entry was “inactive”.

As for `Cc1nc(NC(=O)c2cc3ccccc3o2)sc1C`, the Potency is 17.8 µM (active).

With `CCOc1ccccc1CNC(=O)CSc1n[nH]c(-c2ccccc2)n1`, the Potency entry was “inactive”.

Consider `COc1cc(/C=C2\SC(=O)N(c3cccc(Cl)c3)C2=O)cc([N+](=O)[O-])c1O`, for which the Potency result is “inactive”.

For `CN1CCN(S(=O)(=O)c2cccc(C(=O)Nc3ccc(Br)cc3Br)c2)CC1`, the Potency result is “inactive”.

In the case of `COc1ccc(NC(=O)NC23CC4(C)CC(C)(CC(C)(C4)C2)C3)cc1OC`, the Potency result is “inactive”.

As to `N#CC1=C(N)C(C#N)(C#N)C(c2cccnc2)C2CN(C(=O)OCc3ccccc3)CC=C12` (centres undefined), the Potency was 22.4 µM (active).

Regarding `CCN1C(=O)CC(C(C)C)N(C2CCCC2)c2nc(Nc3ccc(C(=O)NC4CCN(C)CC4)cc3OC)ncc21` (centres undefined), the Potency result was “inactive”.

For the compound `Cc1ccccc1N1CCN(C2CCCN(C(=O)CCC3(C)CC3)C2)CC1` (centres undefined), the Potency result was “inactive”.

As for `CCCC(=O)Nc1cccc(NC(=O)c2cccc([N+](=O)[O-])c2C)c1`, the Potency entry was “inactive”.

In the case of `Fc1ccc(-c2noc(-c3ccc4c(c3)CCO4)n2)cc1`, the Potency is 12.6 µM (active).

Regarding `CC(C)(C)NC(=O)c1ccc(COc2ccc(Cl)cc2Cl)o1`, the Potency entry was “inactive”.

For `Cc1ccc(S(=O)(=O)Cc2cc(F)c([N+](=O)[O-])cc2[N+](=O)[O-])cc1`, the Potency was 15.8 µM (active).

Regarding `N#Cc1c(/N=C/c2cccs2)sc2c1CCCCC2`, the Potency is 25.1 µM (active).

As for `COc1ccccc1C(=O)Nc1ccc(-c2cc(C(F)(F)F)nn2-c2ccccc2)cc1`, the Potency result is “inactive”.

`CCCC(=O)Nc1ccc2nc(C)n(Cc3ccccc3Cl)c(=O)c2c1`: the Potency entry is “inactive”.

Take `CSc1nc(Nc2ccc(C)cc2C)cc(-c2ccccc2)n1`: the Potency entry was “inactive”.

Regarding `Nc1nc(COC(=O)CCC(=O)c2ccc(Cl)cc2)nc(Nc2ccccc2)n1`, the Potency entry is “inactive”.

Regarding `NC(=O)c1cccn(Cc2ccc(C(F)(F)F)cc2)c1=O`, the Potency entry was “inactive”.

Regarding `COc1ccc(C(C)(O)c2nc(-c3ccncc3)cs2)cc1` (centres undefined), the Potency result is “inactive”.

Take `COC(=O)c1ccc(CSc2ccc3nnc(-c4ccc(F)cc4)n3n2)o1`: the Potency result is “inactive”.

With `CN1CCN(c2ncnc3c2[nH]c2ccc(F)cc23)CC1`, the Potency result is “inactive”.

Regarding `Cc1ccc(-n2ncc3c(NC4CCCCC4)ncnc32)cc1`, the Potency is 20 µM (active).

Regarding `COc1cc(SC)ccc1C(=O)Nc1nc2ccccc2[nH]1`, the Potency result is “inactive”.

`Cc1ccc(S(=O)(=O)N(C)CCCC(=O)Nc2ccncc2)cc1`: the Potency result was “inactive”.

`N#Cc1ccccc1Sc1ccccc1C(=O)OCC(=O)NC12CC3CC(CC(C3)C1)C2`: the Potency entry was “inactive”.

`COCc1ccc(C(=O)Nc2cccc(S(=O)(=O)N(C)c3ccccc3)c2)cc1`: the Potency was 15.8 µM (active).

`CCOc1ccc(CN(C)C(=O)c2cc(S(=O)(=O)N3CCCC3)ccc2C)cc1`: the Potency entry is “inactive”.

On to `COc1ccc(OCC(=O)Nc2nccs2)cc1`, for which the Potency is 15.8 µM (active).

As for `CC(=O)Nc1ccc(S(=O)(=O)Nc2nc3ccccc3s2)cc1`, the Potency result was “inactive”.

On to `Cc1ccc(C(=O)N(CC(=O)Nc2sc(C)c(C)c2C(N)=O)C2CCCC2)cc1`, for which the Potency entry is “inactive”.

Consider `Cc1ccc(OC(=O)Cn2c(C(F)(F)F)nc3ccccc32)cc1`, for which the Potency entry is “inactive”.

Regarding `O=C(C1=C[C@H](c2ccc3c(c2)OCO3)C[C@H](OCc2ccc(CO)cc2)O1)N1CCN(Cc2ccc3c(c2)OCO3)CC1`, the Potency entry was “inactive”.

Regarding `Cc1nc2ccccc2c2oc(C(=O)N3CC(C)CC(C)C3)cc12` (centres undefined), the Potency entry was “inactive”.

As for `Cc1ccc(C(=O)O/N=C(\N)Cc2ccc([N+](=O)[O-])cc2)c(Cl)c1`, the Potency entry is “inactive”.

Regarding `CCN(CC)S(=O)(=O)c1cccc(NC(=O)COC(=O)c2cncc(Br)c2)c1`, the Potency result is “inactive”.

Consider `CCCCCn1c(NC(=O)c2ccco2)c(C(=O)OCC)c2nc3ccccc3nc21`, for which the Potency entry was “inactive”.

`C/C(N)=C(/C#N)C(=O)CSc1nc2scc(-c3ccc(F)cc3)c2c(=O)n1C`: the Potency result was “inactive”.

`CC(C)C[C@H]1CN=C(N(C)C)N1CCCCc1ccccc1`: the Potency result was “inactive”.

As for `COC(=O)c1[nH]c2ccc(C)cc2c1NC(=O)CN1CCN(c2ccccc2)CC1`, the Potency entry is “inactive”.

In the case of `COc1ccc(-c2nsc3c(N4CCCCC4)ncnc23)cc1`, the Potency entry is “inactive”.

As for `COc1ccc(N=Nc2ccc3ccccc3c2)c(O)c1`, the Potency is 22.4 µM (active).

As to `COc1ccc(NC(=O)c2ccc(COc3ccccc3OC)o2)cc1OC`, the Potency entry is “inactive”.

As for `COc1cccc(-c2cc(C(=O)NC3CC3)c3ccccc3n2)c1`, the Potency result was “inactive”.

`COc1cccc(-c2nc(CS(=O)(=O)CC(=O)NCCCc3ccccc3)c(C)o2)c1`: the Potency entry is “inactive”.

For the compound `Cc1cc(C)c(C(N)=O)c(SCC(=O)c2cc(C)c(C)cc2C)n1`, the Potency result is “inactive”.

`O=C(Nc1ccc(N2CCOCC2)c(Cl)c1)c1c(F)c(F)c(F)c(F)c1F`: the Potency entry was “inactive”.

On to `CCc1ccc(NC(=O)c2sc3nc(C)nc(N4CCN(c5ccccn5)CC4)c3c2C)cc1`, for which the Potency result was “inactive”.

Take `COc1ccc(CCNC(=O)/C(C#N)=C/c2ccc(OCC(=O)NCC3CCCO3)cc2)cc1OC` (centres undefined): the Potency entry is “inactive”.

Turning to `COc1cccc(N2C(=O)C3C(C2=O)C3(c2ccccc2)c2ccccc2)c1` (centres undefined), the Potency is 14.1 µM (active).

Regarding `Cc1ccc(NC(=O)C(=O)NCC2(c3ccccc3)CCCC2)cc1C`, the Potency entry is “inactive”.

Take `O=C(COC(=O)c1ccco1)Nc1ccc2[nH]c(=O)[nH]c2c1`: the Potency result was “inactive”.

For the compound `COC(=O)c1ccc(-c2nc3ccccc3[nH]2)cc1`, the Potency was 15.8 µM (active).

For `CCN1C(=O)[C@H]2[C@@H](c3ccc(-c4ccc(Cl)c(Cl)c4)c(OC)c3)N[C@@](C)(C(=O)OC)[C@H]2C1=O`, the Potency entry is “inactive”.

As for `COc1ccc(CN(C(=O)c2oc3cc(C)ccc3c2C)C2CCS(=O)(=O)C2)cc1OC` (centres undefined), the Potency entry is “inactive”.

On to `Cc1nc2cc(C(F)(F)F)ccc2n1C1CCN(Cc2nnnn2Cc2cccs2)CC1`, for which the Potency result is “inactive”.

As to `Cc1cc(=O)[nH]c(N/N=C/C2=C(N3CCOCC3)C(=C\c3ccc(Cl)cc3)/CC2)n1`, the Potency entry is “inactive”.

For the compound `Cc1cccc(-n2c(O)c(C=Nc3ccccc3)c3ccccc3c2=O)n1`, the Potency entry was “inactive”.

As to `CN1CCN(C(=O)c2cc3nc(-c4ccccc4)cc(C(F)(F)F)n3n2)CC1`, the Potency entry is “inactive”.

Take `O=C(Nc1ccccc1)Nc1ccc(O)c2ccccc12`: the Potency entry is “inactive”.

For the origin of these results see PubChem BioAssay AID1347131 (National Center for Advancing Translational Sciences (NCATS), 2019).
